# Compound activity deposited in PubChem by several laboratories.
# NALP1 yeast inh – blocks the NALP1 inflammasome reconstituted in yeast; S. cerevisiae NALP1/ASC/caspase-1 growth, X-gal OD620, 72 h; inhibition, % at 10 µM; hit rate 0.61% among 280,000; AID 2071; in the data active means inhibition mostly above about 24%, no sharp cut-off; inactive means mostly below about 32%
# HSF1 inh – HSF1 inhibition; NIH3T3-HGL HSE-luciferase, MG132-induced, luminescence 8 h; active compounds read low; activity change, negative = inhibition, % at 7.5 µM (by protocol); hit rate 0.77% among 300,000;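 active means more than half of replicate wells show activity change below -50%, luminescence cut by over half; inconclusive means some wells, but at most half, below -50%; inactive means no replicate well below -50%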;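 further: luciferase reports HSF-1 transcriptional activity via heat shock element; 0% = median of DMSO wells and -100% = zero luminescence signal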
# HSF-1 act – increases HSF-1 driven luciferase reporter signal; NIH3T3-HGL HSF-1 luciferase reporter, MG132, 8 h; 100% = twice DMSO control signal; activation, % at 9 µM; hit rate 1.7% among 300,000;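 active means mean replicate activation of at least 50% with a set share of replicates each reaching 50%; inconclusive means only one of those two conditions met; inactive means mean below 50% and too few replicates reaching it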;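 further: 0% = median of the neutral control wells and 100% = twice that signal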
# Hsp70 activator – transcriptional activators of Hsp70 | HeLa Hsp70 promoter luciferase reporter, luminescence; scaled: vehicle 0, proteasome-inhibitor control 100% | activation, % at 10 µM | hit rate 0.04% among 200,000;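 active means activation above the mean across all tested compounds plus 3 SD, cutoff set per campaign, cut at about 5.5% in these data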;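 further: 100% = MG132 at 30 µM as the positive control and 0% = DMSO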
# p-CIP stab down – p/CIP protein destabilization; hit rate 0.01% among 290,000; F442A p/CIP-EGFP cells, EGFP fluorescence, 16 h; decrease of EGFP signal, % at 10 µM; Q05BA5;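 active means EGFP signal decrease of at least 30% at 10 µM or well 3 SD below plate mean, unless failing retest; inactive means the rest, including hits failing retest or dose response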
# HSP90 inh – inhibitors of HSP90 luciferase refolding in rabbit reticulocyte lysate. hit rate 0.91% among 290,000. inhibition, % at 5.6 µM. luciferase refolding luminescence, 3 h;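 active means inhibition above the screen-wide mean plus 3 SD, computed separately per campaign, cut at about 16% in these data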;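 further: 0% = DMSO wells and 100% = 60 µM geldanamycin wells; inhibitors lower the luminescence because luciferase stays unfolded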
# The depositor's hits bear a star; ? = inconclusive; / = no result shown. Hits are enriched below; roughly 3.8% of the tested compounds scored in any of these assays.
SMILES,NALP1 yeast inh,HSF1 inh,HSF-1 act,Hsp70 activator,p-CIP stab down,HSP90 inh
O=C(CSc1n[nH]c(=O)[nH]c1=O)c1ccccc1,21,3,9,0,0,1
O=C(Nc1ccc2oc(=O)ccc2c1)c1ccc2ccccc2c1,-4,17,60*,/,-18,0
O=C(Nc1cccn(Cc2c(Cl)cccc2Cl)c1=O)c1ccc(Cl)cc1Cl,7,3,0,0,-4,-2
O=C(/C=C/c1cccc(Cl)c1)NCc1cccs1,18,20,52*,0,-3,0
CCOc1ccc(NC(=O)c2ccc(F)cc2F)cc1,/,27,46,/,/,/
CCOc1ccc(N2CC(C(=O)NNC(=O)c3ccc(Br)cc3)CC2=O)cc1 (configuration not stated),/,-7,-6,/,/,/
O=C(O)c1ccc(-c2nc(-c3ccc(Cl)cc3)cs2)cc1,-11,11,49,0,-4,2
CN(C)CCN(C(=O)/C=C/c1cccs1)c1nc2ccc(F)cc2s1,54*,22,49,0,-19,4
COc1ccc(-c2nc(C#N)c(N3CCCCC3)o2)cc1,32,20,74*,/,-2,-6
CCn1c(CNc2ccc(Cl)cc2)nnc1SCC(=O)OC1CCCCC1,15,19,60*,0,-6,-6
COc1ccc(C(=O)/C=C2\Sc3ccccc3N2C)cc1,7,22,56*,0,-12,0
NS(=O)(=O)c1ccc(NS(=O)(=O)c2ccc(NC(=S)Nc3ccccc3)cc2)cc1,11,30,54*,0,7,1
COc1cccc(-n2nnc3c(=O)n(Cc4ccccc4Cl)cnc32)c1,14,-58*,-62,0,7,7
O=C(CCCCn1c(=O)c2ccccc2n(Cc2ccccc2F)c1=O)NC1CCN(Cc2ccccc2)CC1,-10,7,27,0,-13,3
COc1ccccc1C(=O)OCC(=O)c1cccc([N+](=O)[O-])c1,28,-76*,-83,0,-12,-1
Cc1ccccc1Oc1nc2c(C)cccn2c(=O)c1/C=C(\C#N)C(=O)Nc1c(C)n(C)n(-c2ccccc2)c1=O,8,105,137*,0,8,0
COC(=O)[C@@H](Cc1c[nH]c2ccccc12)NC(=O)c1ccc2c(c1)OCO2,25,30,70*,/,5,10
Cc1cccc(C)c1NC(=S)N(CCc1ccncc1)C(C)C,12,-2,-10,0,5,-2
O=C(c1ccc2nc(N3CCOCC3)sc2c1)N1CCCC1,/,5,8,0,-6,-3
c1ccc(-c2cccc(-c3ccccn3)n2)nc1,51*,-8,-30,0,-1,0
CCOC(=O)Cn1nc(NC(=O)c2ccc(C(=O)OC)cc2)cc1C,9,8,19,/,-8,-1
CCn1cc(C(=O)NCCCOC(C)C)c(=O)c2cc(S(=O)(=O)N3CCOCC3)ccc21,-1,-6,-4,/,-7,-1
COc1cc2c(cc1NC(=O)C(C)OC(=O)C1CC(=O)N(Cc3ccco3)C1)oc1ccccc12 (configuration not stated),-4,35,74*,0,6,-3
CCC(=O)Nc1cc(NC(=O)CSc2ncc(-c3ccc(F)cc3)n2Cc2ccco2)ccc1C,-15,69,77*,0,8,1
COc1ccc2ccccc2c1/C=N/Nc1ccc(Cl)c(C(=O)O)c1,-12,-5,5,/,-2,12
SMILES,NALP1 yeast inh,HSF1 inh,HSF-1 act,Hsp70 activator,p-CIP stab down,HSP90 inh
COc1ccccc1OCc1nc2ccccc2n1C,10,7,34,/,13,1
COc1ccc(N=N/C(=C\O)C(=O)c2cccs2)cc1,4,54,67*,0,5,2
Nc1ccc2c(c1)OC1(CCCC1)O2,-15,-89*,-91,0,-4,5
O=S(=O)(c1ccc(F)cc1)N1CCN(C(=S)NCC2CCCO2)CC1 (configuration not stated),/,2,1,/,/,/
OCc1ccc(N=Nc2ccccc2)cc1,/,12,26,/,/,/
Cc1ccccc1CN1CCN(C(=O)CC(C)C)CC1,17,-86*,-88,/,-11,1
C/C=C1\COC(C(=O)NCCN2CCCC2)(C(F)(F)F)C=C1C=C1CCCCC1 (configuration not stated),/,-4,0,/,/,/
COc1ccc(CCN(C)C2CC(=O)N(c3ccccc3)C2=O)cc1OC (configuration not stated),56*,-3,15,/,6,0
CSc1cccc(NC(=O)OC2CCCCCCCCCCC2)c1,-5,-2,0,/,4,-1
CC(C)N1CCc2c(sc(NC(=O)c3ccc4ccccc4c3)c2C(N)=O)C1,16,-60*,-64,/,-102,3
CCc1cccc(OCC(=O)Nc2ccc(S(=O)(=O)Nc3onc(C)c3C)cc2)c1,-4,-79*,-82,0,8,-3
O=C(c1cn(-c2ccccc2)nc1-c1ccc(F)cc1)N1CCOCC1,14,-4,-2,0,3,3
Cc1cccc(C(=O)N[C@@H]2c3ccccc3C[C@@H]2O)n1,/,-6,-21,/,/,/
CCOc1ccc2nc(NC(=O)Nc3cccs3)sc2c1,33,50,80*,0,1,-4
N#C/C(=C\c1ccccc1[N+](=O)[O-])C(=O)NC1CCCCC1,-16,-1,9,0,-23,-2
COc1ccc(S(=O)(=O)Nc2cccc(S(=O)(=O)N3CCCCCC3)c2)cc1,19,4,9,0,0,-1
Cc1ccc2[nH]c(=O)c(CN(Cc3cccs3)C(=S)NCC3CCCO3)cc2c1 (configuration not stated),18,-35,-52,0,3,-3
Cc1ccc(-c2nc3ncccn3c2Nc2ccccc2C)o1,-1,19,57*,0,-2,0
CCOC(=O)c1c(NC(=O)CSc2nnc(-c3c[nH]c4ccccc34)n2CCOC)sc2c1CCCC2,22,10,10,0,0,8
O=C(Nc1nnc(CCc2ccccc2)s1)c1ccccc1,20,17,51*,/,-10,6
Cc1ccc(NC(=O)N2CCCC2C(=O)NCc2ccccc2Cl)cc1 (configuration not stated),0,5,3,/,9,-1
COc1cccc(N2CCN(C(=O)c3ccc(=O)oc3)CC2C)c1 (configuration not stated),40*,2,-9,0,-15,3
CN(C)C(=O)CSc1n[nH]c(=O)[nH]c1=O,-2,-89*,-92,0,2,6
CCc1nn(C(C)C(=O)NC(C)CCc2ccco2)c(=O)c2cc3occc3n12 (configuration not stated),10,66,129*,0,9,10
O=C(Nc1ccncc1)c1ccc2ccccc2c1,8,4,-6,0,-10,-2
